{"source": "the supplement of paper PMC10121225", "note": "Where a name gives a salt, the structure may show the parent alone.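 Note: immunostained co-cultures imaged by high-content microscopy, Z-score per plate against mean and SD of 0.1% DMSO wells, compounds added on differentiation day 18, analysed day 21.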"}
{"system": "hN + hpA co-culture (H1 iNGN2 human neurons + human primary astrocytes)", "test": "presynaptic density (SYNAPSIN1 puncta per MAP2 neurite area), Z-score vs DMSO controls; higher = more presynaptic puncta (synapse-promoting)", "conditions": "3 µM; 72 h"}
{"smiles": "CC(CCc1ccccc1)NCC(O)c1ccc(O)c(C(N)=O)c1", "note": "(centres undefined) [Labetalol HCl]", "presynaptic density (Z-score)": -0.733}
{"smiles": "CC(=O)Nc1nc2c(Oc3cc(-c4ccc(C(F)(F)F)cc4)ncn3)cccc2s1", "presynaptic density (Z-score)": 0.208}
{"smiles": "Cc1c(NC(=O)c2ccc(C(C)(C)C)cc2)cccc1-c1cn(C)c(=O)c(Nc2ccc(C(=O)N3CCOCC3)cc2)n1", "presynaptic density (Z-score)": 0.702}
{"smiles": "COc1cc2c(cc1Cc1cccc(Cl)c1F)c(=O)c(C(=O)O)cn2[C@H](CO)C(C)C", "note": "[Elvitegravir (GS-9137]", "presynaptic density (Z-score)": 0.597}
